Measurements published in PubChem BioAssay AID1851 (National Center for Advancing Translational Sciences (NCATS), 2009).
“And” between values parts separate entries of the source, which are not always exact repeats. Equal values may be shown once. In all, about 16,000 compounds went through this assay and about 5,100 (32%) were called active. Inconclusive results (about 25%) are left out. Calls come from the whole dose curve; as a rule, active = well fitted curve in the direction sought with a large enough effect; inconclusive = small, poorly fitted or top-dose-only effect, or effect the other way; inactive = no such curve, though single readings can be large or run the other way. The list shows a part of the results.

What follows are molecules tested against Cytochrome P450 3A4 (Homo sapiens) (UniProt P08684) (assay: Cytochrome panel assay with activity outcomes). Conditions: recombinant CYP, pro-luciferin dealkylation, luminescence, p450-cyp3a4; series mostly up to 57.1 µM; activity, negative = inhibition: at the top concentration.
Chain of Cytochrome P450 3A4 (Homo sapiens) (P08684 whole entry, looked up): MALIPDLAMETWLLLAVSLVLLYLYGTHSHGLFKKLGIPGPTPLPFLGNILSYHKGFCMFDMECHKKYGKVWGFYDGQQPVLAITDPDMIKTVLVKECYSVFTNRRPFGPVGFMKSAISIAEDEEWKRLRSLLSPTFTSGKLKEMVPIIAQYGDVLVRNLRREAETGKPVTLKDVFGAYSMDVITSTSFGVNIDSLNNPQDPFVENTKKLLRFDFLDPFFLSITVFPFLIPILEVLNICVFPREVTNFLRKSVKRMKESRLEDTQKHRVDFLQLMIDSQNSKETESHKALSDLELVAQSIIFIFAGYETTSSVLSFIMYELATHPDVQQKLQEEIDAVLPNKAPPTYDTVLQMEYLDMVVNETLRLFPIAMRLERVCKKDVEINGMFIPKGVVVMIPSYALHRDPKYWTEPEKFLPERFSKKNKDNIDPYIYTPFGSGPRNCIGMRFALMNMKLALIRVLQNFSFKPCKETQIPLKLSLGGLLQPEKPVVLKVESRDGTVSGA
% is set by controls: 0 for no effect and ±100 for the full control effect.

AC50, active:
O=[N+]([O-])c1ccccc1/C=N/n1c(COc2ccccc2)n[nH]c1=S 5.01 µM, COC(=O)c1cc(NS(=O)(=O)c2ccc(N3CCCCCC3)c([N+](=O)[O-])c2)cc(C(=O)OC)c1 6.31 µM, O=C(Oc1ccccc1)N1CCC2(CCCN(c3ccccn3)C2)CC1 25.1 µM, Cc1ccccc1OCC(O)Cn1c2ccccc2c2ccccc21 (stereo not drawn) 12.6 µM, Cc1ccc(S(=O)(=O)N[C@@H]2COC(=O)C/C=C\[C@H](C)COC(=O)N[C@@H](C)C(=O)C/C=C\[C@H]2C)cc1 3.16 µM, Cc1oc(-c2ccccc2Cl)nc1CSCC(=O)NC1CC1 4.47 µM, CC12CCC(C(=O)Nc3cccc4ccccc34)(C1Br)C2(C)C (stereo not drawn) 11.2 µM, Cc1[nH]nc2nc(SCC(=O)NCC3CCCO3)n(-c3ccc(Br)cc3)c(=N)c12 (stereo not drawn) 11.2 µM, Cc1ccc(S(=O)(=O)N2CCOCC2)cc1NC(=O)COC(=O)CCC(=O)c1cccs1 11.2 µM, Cc1cccc(NC(=S)N/N=C/c2ccc([N+](=O)[O-])s2)c1 22.4 µM, Cc1ccc(S(=O)(=O)/C(C#N)=C/c2c(N3CC(C)OC(C)C3)nc3ccccn3c2=O)cc1 (stereo not drawn) 1.41 µM, COc1cnc(-c2ccccn2)nc1Oc1ccc(Cl)c2ccccc12 14.1 µM, COc1cccc(Nc2ncc3nc(-c4cc(F)cc(F)c4)c(=O)n(CCC#N)c3n2)c1 10 µM, C=CCNc1oc(/C=C/c2ccccc2)nc1C#N 15.8 µM, COc1ccccc1NC(=O)c1sc2ncn(Cc3ccccc3C)c(=O)c2c1C 4.47 µM, CCOc1ccc(N(C(=O)/C=C/C(=O)Nc2cc(C)on2)C(C(=O)NC2CCCC2)c2ccccc2C)cc1 (stereo not drawn) 0.891 µM, COc1ccccc1CNc1ncnc2ccc(-c3ccccc3CN(C)C)cc12 12.6 µM, CCCCCCCCCCCCCCCCCC(=O)NC[C@@H](COP(=O)([O-])OCC[N+](C)(C)C)OCC 31.6 µM, CCNc1ncc2nc(-c3cc(F)cc(F)c3)c(=O)n(-c3ccc(OC)cc3)c2n1 10 µM, Cc1noc(C)c1-c1nccc(NCc2ccccc2)n1 5.01 µM, CC(=O)NCCNc1ncnc2ccc(-c3ccccc3C(F)(F)F)cc12 6.31 µM, NCCSc1nc2ccccc2s1 3.16 µM, CCOC(=O)C[n+]1c(C)sc2ccc(OC)cc21 3.55 µM, CNc1nc(-c2cccnc2)nc2ccccc12 6.31 µM, Cc1ccc(C(C(=O)NC2CCCCC2)N(CC2CCCO2)C(=O)CNC(=O)c2cccs2)cc1 (stereo not drawn) 4.47 µM, COc1ccc(CNc2ncnc3ccc(-c4cccnc4)cc23)c(OC)c1 1.26 µM, CCC(=O)Nc1cccc(NC(=O)c2cccc([N+](=O)[O-])c2)c1 22.4 µM, CC(C)n1cc(/C=C2/SC(=O)N(CC(=O)Nc3ccc4c(c3)OCO4)C2=O)c2ccccc21 0.316 µM, C[C@@H](c1ccccc1)N1C(=O)[C@H]2[C@H]3[C@H](O)[C@H](O)C/C(=N/OC[C@@H](O)COCc4ccco4)[C@H]3CC[C@@H]2C1=O 3.98 µM, O=c1c(-c2cccs2)nc2cncnc2n1Cc1ccccc1 6.31 µM, Cc1ccc(OCCCn2c(=O)sc3ccccc32)cc1 17.8 µM, CC1(C)C(=O)C(c2ccccc2)=C2CN3C(=O)N(CCc4ccccc4)C(=O)C3(Cc3ccccc3)C=C21 (stereo not drawn) 2 µM, CCCCCCCC/C=C\CCCCCCCC(=O)N[C@@H](CO)Cc1ccc(O)cc1 10 µM, COc1cc(/C=C2/C(=N)N3C=CSC3=NC2=O)ccc1OCCCOc1c(C)cccc1C 20 µM, Cc1cc(C)nc(Nc2n[nH]c(COc3ccc4ccccc4c3)n2)n1 5.01 µM, O=C(CN(C(=O)CSc1nc2ccccc2o1)c1cccc(F)c1)NC1CCCCC1 12.6 µM, Cc1ccc(CS(=O)(=O)CCC(=O)NCCCN2CCCC2)cc1 28.2 µM, c1cncc(CNc2ccnc(-c3ccc4c(c3)OCO4)n2)c1 1 µM, CCOc1ccc(NC(=S)N(Cc2ccc(Cl)cc2)Cc2ccco2)cc1 3.55 µM, COC(=O)[C@@]1(Cc2ccc(F)cc2)[C@H]2c3cc(C(=O)N(C)C)n(Cc4ccc(C(F)(F)F)nc4)c3C[C@H]2CN1C(=O)c1ccccc1 1.26 µM, O=C(c1cnccn1)N1CCC2(CCCN(C(c3ccccc3)c3ccccc3)C2)CC1 1.58 µM, CC(C)CO[C@H](c1ccc2c(c1)OCO2)[C@H](C)Br 3.16 µM, O=C(Nc1nc2ccccc2n1Cc1ccccc1)c1ccc(COc2ccccc2[N+](=O)[O-])o1 4.47 µM, O=C1c2ccccc2C(=O)N1CC(=O)N1c2ccccc2CCc2ccccc21 12.6 µM

AC50, inactive:
CN1C(=O)C(CC(N)=O)N(NC(=O)c2ccc(Cl)cc2)C1=S (stereo not drawn), CCn1nnnc1SCC(=O)NC1CCCC1

activity, negative = inhibition, inactive:
CC(=O)COc1ccc2c(C)c(C)c(=O)oc2c1 -1.64% [at 2.29 µM], Cc1cccc(N/C(N)=N/c2nc(C)cc(C)n2)c1 -11.7%, CC1=c2c(oc3cc(O)c(Nc4c(C)cc(O)cc4O)c(C)c23)=CC(=O)C1=Nc1c(C)cc(O)cc1O -19.4% [at 11.4 µM], C=C(C)CN(CC#N)CC(=C)C -17.3% [at 11.4 µM], CC(C)n1c(N2CCN(C(=O)Nc3ccccc3)CC2)nc2ccccc21 -29.4%, CSc1ncnc2c1ncn2[C@@H]1O[C@@H](CO)[C@H](O)O[C@@H]1O -26.2% [at 11.4 µM], Cc1noc(C)c1C(=O)N1CCC2(CCN(C(=O)NC(C)C)CC2)CC1 -8.24%, COCCn1c(=O)c(-c2ccc(Cl)cc2)nc2cnc(N3CCOCC3)nc21 14.4%, OCCCSCCO -9.23% [at 11.4 µM], NCCCc1c(-c2ccccc2)nc(N)[nH]c1=O 1.03% [at 11.4 µM], COC(=O)[C@@H]1O[C@@H](SCCN)[C@@H](O)[C@H](O)[C@H]1O -3.54% [at 11.4 µM], CC(=O)OC[C@@H]1O[C@H](CCON=C(C)C)C=C[C@@H]1OC(C)=O -14.8% [at 11.4 µM], CCOC(=O)N1CCN(C(=O)c2cccn3c(=O)c4cc(Cl)ccc4nc23)CC1 6.16%, Cc1nnc(S(=O)(=O)c2ccc(N=Nc3c(N)nc(N)nc3N)cc2)s1 4.76% [at 11.4 µM], FC(F)(F)c1ccc(/C=N/N2CCN(Cc3cccc4ccccc34)CC2)cc1 15.5% [at 2.29 µM], CN(C)Cc1ccccc1-c1ccc2ncnc(NC3CCNCC3)c2c1 -12.9%, CCSc1nnc(-c2ccccc2NC(C)=O)c(=O)[nH]1 13.7%, O=C(O)c1ccc(SSc2ccc(C(=O)O)cn2)nc1 -8.92% [at 11.4 µM], O=C(NCC1CCCO1)C(c1cccnc1)N(C(=O)Cc1cccs1)c1cccnc1 (stereo not drawn) -17.2% [at 2.29 µM], CN1CCN(c2ncc3nc(-c4ccccc4)c(=O)n(Cc4cccs4)c3n2)CC1 -4.51%, C[C@]12CC[C@H]3c4ccc(O)cc4CC[C@@H]3[C@H]1C/C(=N/O)[C@H]2O -4.59% [at 11.4 µM], CC1=C(C)/C(=N\OC(=O)/C=C/c2ccccc2)C=CC1=O 1.54%, CCOC(=O)Cc1csc(NC(=O)c2c(-c3c(Cl)cccc3Cl)noc2C)n1 -21.4% [at 2.29 µM], O=C(NCCCN1CCc2ccccc2C1)Nc1ccc(Cl)cc1 18.3%, Cc1cc(NC(=O)c2ccc(S(=O)(=O)Nc3ccccc3)cc2)no1 2.51% [at 2.29 µM], CC1CCC(C(C)C)C(OCC(O)CN2CCN(Cc3ccccc3)CC2)C1 (stereo not drawn) -17.1%, OC(COCC1COc2ccccc2O1)CN1CCN(c2ccccc2F)CC1 (stereo not drawn) -2.81%, Cc1cc(=O)c2ccccc2[nH]1 5.16%, CN1CCCN(C2C3CC4CC(C3)CC2C4)CC1 (stereo not drawn) -0.38%, CCOc1cc(/C=N/NC(=O)CNc2cccc(C)c2)ccc1OC(=O)c1ccccc1 23.3%, NC(=O)/C(=N\O)c1ccccc1 -20.2%, CN1CCN(CN2C(=O)C3C4C=CC(C3C2=O)C2C3C(=O)N(CN5CCN(C)CC5)C(=O)C3C42)CC1 (stereo not drawn) -12.9% [at 11.4 µM], Cc1ccc(OC(=O)c2ccc(N3CCOCC3)c([N+](=O)[O-])c2)cc1 19.3%, Clc1ccc(-c2nnc(-c3cccc4ccccc34)o2)cc1Cl -4.35% [at 11.4 µM], COc1ccc(-c2nc(NC(=O)c3ccccc3)sc2-c2ccc([N+](=O)[O-])cc2)cc1 12.5% [at 2.29 µM], CCNc1ncc2nc(-c3ccc(F)cc3)c(=O)n(CCOC)c2n1 13.3%, Cc1cc(Oc2ccccc2)nc(-c2ccccc2)n1 12.9%, O=C(O)c1cc(N=Cc2ccccc2O)cc(C(=O)O)c1 -17.4% [at 11.4 µM], O=C(c1cc(C(F)(F)F)cc(C(F)(F)F)c1)N1CCC2(CC1)CCN(c1ccccn1)CC2 4.89%, CCOC(=O)c1c(-c2ccccc2)nc2ccc(Cl)cn12 -22.1%, CCOc1ccc(CC(C(N)=O)C(N)=O)cc1CN(C)C -4.85% [at 2.29 µM], c1ccc2cc(C3=NCCN3)ncc2c1 -15.9%, COCn1c2ccccc2c2nnc(C(C)=O)nc21 7.63% [at 11.4 µM] and -20.9% [at 11.4 µM], Cc1ccc(C)c(N/C(N)=N/c2nc(C)cc(C)n2)c1 -18.9%, CCc1c(C(=O)O)[nH]c2ccc(Br)cc12 -8.49%, CCNC(=S)NNC(=O)c1cc(C2CC2)nc2ccccc12 -10.5% [at 2.29 µM], O=C(O)Cc1nn(Cc2ccc(Br)cc2F)c(=O)c2ccccc12 1.75%, O=C1OCc2cccc3cccc1c23 10.8%, CCOC(=O)CNc1c(-c2ccccc2)nc2ccc(Cl)cn12 21.3%, CC1=C[N+](=O)c2ccccc2[N+]1=O -3.77% [at 11.4 µM], Cc1ccc(-n2ncc3c(=O)n(CC(=O)NCC4CCCO4)cnc32)cc1 (stereo not drawn) -21.5%, O=C(O)CCC(=O)CCC(=O)c1ccccc1 -7.58%
